A selection: hits, their analogues and other compounds. The true share with any hit is near 3%.
TbPYK inhibitor: qHTS of Trypanosoma Brucei Inhibitors | pyruvate kinase (Trypanosoma brucei), Q57TT1 | TbPYK enzyme, Kinase-Glo Plus ATP luminescence, 45 min | Potency, µM (highest dose often 76.8 µM), most hits filed as inhibitors | hit rate 0.12% among 410,000 | AID 624173, 2012; further: nearly all actives have a fitted effect of over 50% in size
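T. brucei PYK with substrate was exposed to pin-transferred compounds across a concentration series, then started with 130 uM ADP (final). After 45 min at room temperature, Kinase-Glo Plus luminescence was read, normalized and curve-fitted.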
Sm TGR block: qHTS Assay for the Inhibitors of Schistosoma Mansoni Peroxiredoxins; purified TGR, DTNB reduction, TNB absorbance 405 nm; Schistosoma mansoni thioredoxin glutathione reductase (TGR), Q962Y6; AID 485364, 2010; Potency, µM (doses to about 114 µM), actives largely listed as inhibitors; hit rate 3% among 360,000; further: nearly all actives have a fitted effect of over 60% in size
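Kinetic colorimetric format: TGR-catalysed, NADPH-driven DTNB reduction monitored via TNB absorbance. Enzyme dispensed at 20 nM; compound exposure 15 min at room temperature before reaction start.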
RE007 growth inh: qHTS Assay for Inhibitors of the HIV-1 protein Vpr; S. pombe RE007 Vpr strain, BacTiter-Glo ATP luminescence, 24 h; Potency, µM (top dose mostly 92.2 µM), usual class: inhibitors; hit rate 0.21% among 360,000; AID 651644, 2012; active means well fitted falling curve with a large enough effect; inconclusive means small, poorly fitted or top-dose-only effect; inactive means no such curve, though single readings can be large or run the other way; further: nearly all actives have a fitted effect of over 50% in size
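Fission yeast strain RE007, carrying one chromosomally integrated HIV-1 vpr copy, was seeded at OD 0.01 in PMG+AL medium with 23 nL pinned compound. After 24 h at 30 °C and 99% humidity, viability was read by BacTiter-Glo luminescence.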
LmPK inh: qHTS Assay for Inhibitors of Leishmania Mexicana Pyruvate Kinase (LmPK) | Potency, µM (titrated, usually from 57.5 µM), actives largely listed as inhibitors | purified LmPK, Kinase-Glo ATP luminescence, 1 h | AID 1721, 2009 | hit rate 0.37% among 290,000
Target sequence (Q27686 whole entry, looked up): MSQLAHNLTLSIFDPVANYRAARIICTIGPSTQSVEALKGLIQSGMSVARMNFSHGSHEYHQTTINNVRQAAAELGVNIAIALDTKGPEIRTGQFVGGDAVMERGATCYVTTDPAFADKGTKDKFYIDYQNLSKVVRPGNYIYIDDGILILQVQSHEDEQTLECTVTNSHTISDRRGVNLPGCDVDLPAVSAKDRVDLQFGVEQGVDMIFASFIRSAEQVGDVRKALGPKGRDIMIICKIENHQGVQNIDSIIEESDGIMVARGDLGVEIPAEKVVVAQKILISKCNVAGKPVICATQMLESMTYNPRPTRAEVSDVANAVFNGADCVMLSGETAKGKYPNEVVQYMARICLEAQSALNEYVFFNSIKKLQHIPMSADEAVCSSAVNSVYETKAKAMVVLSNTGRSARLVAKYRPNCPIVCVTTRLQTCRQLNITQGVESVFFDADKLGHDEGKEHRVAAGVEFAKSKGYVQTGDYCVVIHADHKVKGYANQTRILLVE
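In 50 mM imidazole pH 7.2 with 7 mM MgCl2, LmPK (0.1 nM) turned over PEP (0.5 mM) and ADP (0.1 mM) for 1 h at room temperature. Luciferase read-out of ATP.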
Numbers stand for hits; . = inactive; ? = inconclusive; / = no result shown; ! = not confirmed by another sample; [ ] = another dose, or the depositor's remark. Unless noted, the call rests on the fitted dose curve; in most records, active means well fitted curve in the direction sought with a large enough effect; inconclusive means small, poorly fitted or top-dose-only effect, or another doubt; inactive means no such curve, though single readings can be large; an effect the other way counts as inactive or inconclusive.

SMILES | TbPYK inhibitor | Sm TGR block | RE007 growth inh | LmPK inh
c1ccc(C(OC2CCCN(CCc3ccc4c(c3)OCO4)C2)c2ccccc2)cc1 (stereo not drawn) | . | / | / | /
COc1ccccc1CNC(=O)Cc1ccc(Br)cc1 | . | . | . | .
O=S(=O)(c1ccccc1)c1nc(-c2ccco2)oc1N1CCCCC1 | . | 45µM | . | .
S=c1[nH]nc(-c2ccccc2)n1Cc1ccccc1 | ? | . | . | 10µM
CN(C)CC/C=C1/c2ccccc2CS(=O)(=O)c2ccccc21 | . | / | . | /
COc1ccc(Br)cc1/C=c1\sc2nc(-c3ccco3)nn2c1=O | . | 12.6µM | . | .
Cn1cccc1Cc1nnc(SCC(=O)NCc2ccccc2Cl)n1-c1ccc(F)cc1 | . | . | . | .
CCCCc1ccc(Nc2cc(C)nc(-n3nc(C)cc3C)n2)cc1 | . | . | / | /
Cc1cc(C(=O)CSc2nnnn2C)c(C)n1-c1ccc2c(c1)OCCO2 | . | 35.5µM | . | .
NCCSC1CC(=O)N(c2ccc(F)cc2)C1=O (stereo not drawn) | . | ? | . | .
O=C(Oc1ccccc1)c1cccc2cccnc12 | . | . | 35.5µM | .
CCOC(=O)c1ccccc1NC(=O)C1CC(=O)N(C(C)(C)C)C1 (stereo not drawn) | . | . | . | .
O=C1NC(c2ccccc2Br)=N/C1=C\c1ccco1 | . | 40µM | ? | ?
CC(/C=C/C=C/c1ccccc1)=N\NC(=O)c1cccnc1 | . | ? | . | .
Cc1cc(-c2ccccc2)nc(-c2ccccc2)c1C | . | . | . | 7.1µM
COc1cccc(N=Cc2nc(-c3ccccc3)oc2OC(C)=O)c1 | . | 10µM | . | .
CCOc1cc(-c2cc(-c3ccc(C)o3)nc(N)c2C#N)ccc1O | . | . | . | .
Cc1ccc(CN2CCN(CCCc3ccccc3)CC2CCO)cc1 (stereo not drawn) | . | . | . | .
CCOC(=O)c1cc(S(=O)(=O)N2CCN(c3cc(C)ccc3C)CC2)[nH]n1 | . | . | / | /
COc1ccc(CNC(=O)C(=O)NCC(c2ccco2)S(=O)(=O)c2ccc(Cl)cc2)cc1 (stereo not drawn) | . | 11.2µM | / | /
Cc1nnc(SCc2nc3sc4c(c3c(=O)[nH]2)CCCC4)n(N)c1=O | . | 14µM | . | .
S=c1[nH]nc(-c2ccc(Cl)cc2)n1Cc1ccccc1 | ? | . | . | 12.6µM
CCC1(C)Cc2c(sc3nc(SCC(=O)O)[nH]c(=O)c23)CO1 (stereo not drawn) | ? | . | . | 17.8µM
COc1ccc(NC(=O)C2=C(C)Nc3nc(SCc4ccc(Cl)cc4)nn3C2c2cccc(OC)c2OC)cc1 (stereo not drawn) | . | . | / | /
Cc1ccc(CCNC(=O)C2CCCN(C(=O)c3cc4sccc4n3C)C2)cc1 (stereo not drawn) | 8.9µM | . | . | .
SMILES | TbPYK inhibitor | Sm TGR block | RE007 growth inh | LmPK inh
O=C(Oc1ccc(Cl)c2cccnc12)c1cccc([N+](=O)[O-])c1 | . | . | ? | .
O=C(O)CCC(=O)CCC(=O)c1ccc(Cl)cc1 | . | 28.2µM | . | .
CC(=O)c1ccc(OCC(C)C)c(CC(C(N)=O)C(N)=O)c1 | . | . | . | .
CCCCNC(=O)CCCCn1c(=S)[nH]c2c([nH]c3ccc(OC)cc32)c1=O | . | . | . | .
COn1c2c(c3c4nonc4ccc31)CCCC2 | . | 28.2µM | . | .
CCOc1ccccc1NC(=O)c1ccc2c(Cl)c3c(nc2c1)CCC3 | . | . | / | /
COC(=O)c1cccc(CN2C(=O)SC(Nc3ccccc3C)C2=O)c1 (stereo not drawn) | . | . | / | /
O=c1c2ccccc2nc(-c2ccco2)n1Cc1ccccc1 | . | 50.1µM | . | ?
CCCCCCCCOC(=O)c1ccc(N)cc1 | . | . | 28µM | .
COc1cccc(/C=N/n2c(C3CCCCC3)n[nH]c2=S)c1OC | 5.6µM | . | . | .
COc1ccc(OCC(=O)O/N=C(\N)c2ccc(OC)cc2)cc1 | . | . | . | .
CN(C)S(=O)(=O)c1ccc(/C(O)=C2/C(=O)C(=O)N(Cc3cccnc3)C2c2cccs2)cc1 (stereo not drawn) | . | 25µM | . | .
Cc1nc2cnc(N3CCNCC3)nc2n(C2CC2)c1=O | . | / | / | /
CCCCN1C(=O)c2[nH]nc(-c3ccccc3O)c2C1c1cc(Br)c(O)c(OC)c1 (stereo not drawn) | . | 56µM | / | /
Cn1cc(CN2CCN(CC(C)(C)C)C(CCO)C2)c2ccccc21 (stereo not drawn) | . | . | . | .
C=CCn1c(-c2c[nH]c3ccccc23)n[nH]c1=S | ? | ? | . | 22µM
COc1cccc(-c2nc(CS(=O)CC(=O)NCCc3ccccc3)c(C)o2)c1 (stereo not drawn) | . | 20µM | . | .
COc1ccc(N2CCN(C(CNS(=O)(=O)c3ccc(OC)c(C)c3)c3ccco3)CC2)cc1 (stereo not drawn) | . | . | / | /
COc1cc(CN2CCCCC2C(=O)Nc2ccc(Oc3ccccc3)nc2)ccc1O (stereo not drawn) | . | 1.8µM | . | .
CN1C(=O)C(Cc2ccc(OCc3ccccc3)cc2)C(=O)N(C)C1=O | . | . | . | .
C#CCOCCOCCOCCNc1nc(N2CCN(C(=O)[C@H](CCC(=O)O)n3cc(C(N)Cc4ccc(O)cc4)nn3)CC2)nc(N2CCN(C(=O)[C@H](CCC(=O)O)n3cc(C(N)CC(C)C)nn3)CC2)n1 (stereo partly drawn) | . | 35µM | . | .
CCOc1cccc(CNc2ccc(O)cc2)c1OCc1ccccc1Cl | ? | 45µM! | ? | .
CCOc1ccc(C2c3c(oc4ccccc4c3=O)C(=O)N2CCCN2CCOCC2)cc1OCC (stereo not drawn) | . | 22µM | . | .
CCC(=O)Nc1cccc(C2=NOC3(C2)C[C@@H](C(N)=O)N(C(=O)C(c2ccccc2)c2ccccc2)C3)c1 (stereo partly drawn) | . | . | . | .
Cc1ccc(S(=O)(=O)c2nc(-c3cccs3)oc2N2CCC(C(N)=O)CC2)cc1 | . | / | . | /
Cc1ccc(S(=O)(=O)c2nc(-c3ccccc3F)oc2N2CC(C)OC(C)C2)cc1 (stereo not drawn) | . | 20µM | . | .
CCCCOC(=O)c1ccc(O)cc1 | . | . | . | .
O=C(c1cccc(F)c1)N1CCC2(CCCN(Cc3cc(C(F)(F)F)cc(C(F)(F)F)c3)C2)CC1 | . | / | / | /

From PubChem BioAssay
